Pf Dd2 inh – P. falciparum Dd2 growth inhibitors, primary screen, SYBR Green fluorescence, single dose replicates | 72 h; active compounds read low | 94,000 tested, 2.3% active | activity change, % at 10 µM; in the data active = activity change below about -80%; inconclusive = no clear call, values can overlap the other calls
T cruzi growth-1 – T. cruzi intracellular proliferation inhibitors, primary screen, cell-based, beta-gal Tulahuen parasites, NIH3T3 host, luminescence; 77,000 tested, 5.9% active; T. cruzi beta-gal in NIH3T3, GalScreen luminescence, 90 h; inhibition, % at 8.34 µM;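 active = mean inhibition above about 93%, with at least 55% of replicates each passing it, limit read from the data, passing the limit was not always enough; inconclusive = only one of those two conditions holds; inactive = neither condition holds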
C diff growth – C. difficile growth inhibitors, primary screen, HTS | Clostridium difficile clinical isolate growth, OD600, 24 h; active compounds read low | growth activity, negative = inhibition, % at 16 µg/mL (by protocol) | 86,000 tested, 0.25% active | AID 1259249, 2017;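 active = mean growth activity at or below -80% and every replicate also at or below -80%; inconclusive = mean at or below -80% but some replicate above -80%; inactive = mean growth activity above -80%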;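 also: 0% = DMSO wells and -100% = levofloxacin 16 µg/mL wells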
T cruzi growth-2 – T. cruzi intracellular proliferation inhibitors, confirmation, cell-based, NIH3T3 host, beta-gal parasite, luminescence, cherry-pick; shares compounds with T cruzi growth-1; T. cruzi beta-gal in NIH3T3, GalScreen luminescence, 90 h; inhibition, % at 8.35 µM; 5,600 tested, 72% active; AID 651739, 2012;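 active = mean replicate inhibition above about 95% and at least 55% of replicates individually reaching it, limit read from the data; inconclusive = only one of the two criteria is met; inactive = neither criterion is met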
T cruzi growth-3 – inhibitors of intracellular T. cruzi replication, confirmation, NIH3T3 host cells, beta-gal parasites, cherry-pick, set 2 | 5,600 tested, 21% active | T. cruzi beta-gal in NIH3T3, GalScreen luminescence, 90 h | shares compounds with T cruzi growth-1 | inhibition, % at 2.09 µM | AID 651740, 2012;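 active = mean inhibition above about 95%, with at least 55% of replicates also reaching it, limit read from the data; inconclusive = meets just one of the two conditions; inactive = meets neither condition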;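 also: plate controls were neutral control median for no effect and positive control median for full effect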
3T3 cytotox – cytotoxicity in mouse NIH/3T3 fibroblasts, confirmation, cytotoxicity control for T. cruzi proliferation inhibitor project, cell-based, cherry-pick, single point; shares compounds with T cruzi growth-1; cytotoxicity (signal decrease), % at 8.35 µM; AID 651742, 2012; 5,600 tested, 14% active; NIH/3T3 viability, CellTiter-Glo ATP luminescence, 90 h;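 active = mean signal decrease across replicates above about 35% based on untreated-well scatter, with enough replicates individually passing, limit read from the data; inconclusive = no rule stated though some were filed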;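 also: 0% = median of neutral control wells and 100% = median of positive control wells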
3T3 cytotox 2 – NIH/3T3 fibroblast cytotoxicity, confirmation, cytotoxicity control, cell-based, cherry-pick, single point, set 2; shares compounds with T cruzi growth-1; NIH/3T3 viability, CellTiter-Glo ATP luminescence, 90 h; inhibition, % at 24.9 µM; 5,600 tested, 56% active;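 active = mean loss of cell viability signal at or above a set limit, and enough replicates individually reaching it; inconclusive = meets only the mean limit or only the replicate share; inactive = meets neither condition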;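 also: 0% = median of neutral control wells and 100% = median of positive control wells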
An asterisk follows results filed as active; ? = inconclusive; / = no result given; ! = not active in a repeat. This is a sample that favours compounds with a hit; in the whole collection about 6.7% have one here.

SMILES	Pf Dd2 inh	T cruzi growth-1	C diff growth	T cruzi growth-2	T cruzi growth-3	3T3 cytotox	3T3 cytotox 2
C[C@@H]1CN([C@@H](C)CO)S(=O)(=O)c2ccc(-c3cccnc3)cc2O[C@@H]1CN(C)Cc1cccnc1	-3	63	14	/	/	/	/
COc1ccccc1NC(=O)N1CCCCN2[C@H](CO)[C@@H](c3ccc(-c4cccc(C)c4)cc3)[C@@H]2C1	-71	95	40	/	/	/	/
CO[C@@H]1CN(C)C(=O)c2ccc(NS(=O)(=O)c3ccc(Oc4ccccc4)cc3)cc2OC[C@H](C)NC[C@@H]1C	-15	0	/	/	/	/	/
C[C@@H]1CN([C@@H](C)CO)C(=O)c2cc(NC(=O)Cc3ccccc3)ccc2O[C@H]1CN(C)CC1CCCCC1	-7	?	3	65	6	-16	2
C[C@@H]1CN([C@@H](C)CO)S(=O)(=O)c2ccc(C#CC(C)(C)O)cc2O[C@H]1CN(C)Cc1ccc(-c2ccccc2)cc1	-56	118*	8	91	113*	116*	107*
C[C@H](CO)N1C[C@H](C)[C@@H](CN(C)S(=O)(=O)c2ccc(Cl)cc2)Oc2ccc(NC(=O)Nc3ccccc3)cc2CC1=O	-54	33	-2	/	/	/	/
Cc1ccc(-c2ccc3c(c2)O[C@@H](CN(C)C(=O)C2CCCCC2)[C@H](C)CN([C@@H](C)CO)S3(=O)=O)cc1	-40	120*	/	108*	?	32	97*
C/C=C/c1ccc([C@@H]2[C@@H](CO)N3CCCCN(S(=O)(=O)c4cccs4)C[C@H]23)cc1	-14	75	53	/	/	/	/
CC(C)CC#Cc1ccc2c(c1)O[C@@H](CN(C)Cc1ccncc1)[C@@H](C)CN([C@H](C)CO)S2(=O)=O	-56	130*	12	100*	91	1	104*
C[C@@H]1CN([C@@H](C)CO)S(=O)(=O)c2ccc(Br)cc2O[C@H]1CN(C)Cc1ccccn1	19	107*!	2	89	17	5	53*
Cc1ccc(S(=O)(=O)N(C)C[C@@H]2OCCCC[C@@H](C)Oc3ccc(NC(=O)Nc4cccc5ccccc45)cc3C(=O)N([C@@H](C)CO)C[C@@H]2C)cc1	-82*	/	5	/	/	/	/
CC(C)C#Cc1ccc([C@H]2[C@@H](CO)N(C(=O)C3CCOCC3)[C@H]2C#N)cc1	-21	98*	0	106*	93	-8	-5
C[C@@H]1CN([C@@H](C)CO)S(=O)(=O)c2ccc(C#CC3CCCC3)cc2O[C@@H]1CN(C)C(=O)c1cccc(F)c1	-40	118*	/	102*	98*	19	106*
Cc1ccc(S(=O)(=O)N[C@H]2CC[C@H](CC(=O)NCCCN(C)C)O[C@H]2CO)cc1	7	-17	2	/	/	/	/
O=C(C1CC1)N1CCCCN2[C@H](CO)[C@@H](c3ccc(C#CC4(O)CCCC4)cc3)[C@H]2C1	32	-20	-9	/	/	/	/
C[C@@H]1CN([C@@H](C)CO)C(=O)c2cc(NS(=O)(=O)c3ccccc3)ccc2O[C@@H](C)CCCCO[C@@H]1CN(C)S(=O)(=O)c1ccc(F)cc1	-32	54	-1	/	/	/	/
CC(C)(O)C#Cc1ccc([C@@H]2[C@H](CO)N3CCCCN(C(=O)c4ccc(F)cc4)C[C@@H]23)cc1	-16	19	-1	/	/	/	/
O=C(Nc1ccc2c(c1)OCO2)N1[C@@H]2CNC[C@H]1C2c1ccc(-c2cccnc2)cc1 (some centres undefined)	17	/	-11	/	/	/	/
C[C@@H]1CN([C@@H](C)CO)C(=O)Cc2cc(NC(=O)c3ccncc3)ccc2O[C@H]1CN(C)S(=O)(=O)c1ccc(F)cc1	2	-5	-3	/	/	/	/
CC(C)NC(=O)N(C)C[C@H]1Oc2ncc(C#CC3CCCC3)cc2C(=O)N([C@H](C)CO)C[C@@H]1C	-12	-5	-4	/	/	/	/
C[C@@H]1CCCCO[C@H](CN(C)CC2CCCCC2)[C@H](C)CN([C@H](C)CO)C(=O)c2cc(NC(=O)Nc3ccc4c(c3)OCO4)ccc2O1	-79	60	-20	/	/	/	/
COc1ccc(CN(C)C[C@H]2OCCCC[C@H](C)Oc3ccc(NS(=O)(=O)c4ccc(F)cc4)cc3C(=O)N([C@@H](C)CO)C[C@H]2C)cc1	-72	103*	-13	105*	66	26	103*
C[C@@H]1CN([C@@H](C)CO)C(=O)c2cc(NS(=O)(=O)c3ccc(F)cc3)ccc2O[C@@H](C)CCCCO[C@@H]1CN(C)Cc1ccc2c(c1)OCO2	-73	119*	/	106*	45	17	97*
C[C@@H](O)C#Cc1ccc([C@@H]2[C@H]3CN(C(=O)c4ccncc4)CCCCN3[C@H]2CO)cc1	27	93	-8	/	/	/	/
C/C=C/c1ccc2c(c1)O[C@H](CN(C)C(=O)c1ccncc1)[C@@H](C)CN([C@H](C)CO)S2(=O)=O	4	61	2	/	/	/	/
SMILES	Pf Dd2 inh	T cruzi growth-1	C diff growth	T cruzi growth-2	T cruzi growth-3	3T3 cytotox	3T3 cytotox 2
CC(=O)N[C@H]1C[C@@H]2O[C@H](CO)CC[C@@H]2O[C@@H]1CCc1ccc(C#CC2(O)CCCC2)cc1	4	/	2	/	/	/	/
COc1cccc(-c2ccc3c(c2)[C@@H]2[C@@H](CCN2S(=O)(=O)c2ccccc2C)[C@H](CO)N3)c1	-33	28	4	/	/	/	/
C[C@@H]1CN([C@@H](C)CO)C(=O)c2cc(NS(=O)(=O)c3ccccc3)ccc2O[C@@H](C)CCCCO[C@@H]1CN(C)C(=O)Nc1ccccc1	-56	/	/	/	/	/	/
C[C@H](CO)N1C[C@H](C)[C@H](CN(C)C(=O)c2ccncc2)Oc2ncc(C#C[C@@H](C)O)cc2C1=O	-9	/	-2	/	/	/	/
CC(C)NC(=O)Nc1ccc2c(c1)C(=O)N([C@@H](C)CO)C[C@@H](C)[C@@H](CN(C)Cc1ccc3c(c1)OCO3)OCCCC[C@@H](C)O2	-20	77	-6	/	/	/	/
C/C=C/c1ccc([C@@H]2[C@H](CO)N3CCCCN(C(=O)Nc4ccc(OC)cc4)C[C@@H]23)cc1	-24	61	4	/	/	/	/
OC[C@H]1[C@@H](c2ccc(C#CC3(O)CCCC3)cc2)[C@@H]2CN(Cc3ccccc3F)CCCCN12	-46	50	12	/	/	/	/

Screening data (PubChem)
